Experimental data published in PubChem BioAssay (NCI).
This is part of a sample that, as a whole, favours compounds with a hit. Of some 83,000 tested, about 20% had one in any assay.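 Testing used 96-well plates and a 48-hour single-concentration exposure. Example: -40 means 40% of the starting cells died.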 Values without a mark were called inactive. The source made the active and inactive calls. Rule for the calls: active = growth percent below 10; inactive = the rest.

Legend:
Experiment in all cases: NCI-60 one-dose screen, 48 h (100 = growth as untreated, 0 = no growth, -100 = all killed)
Conditions in all cases: 10 µM unless noted
SR leukemia = system: SR leukemia
OVCAR-8 ovarian = system: OVCAR-8 ovarian
OVCAR-5 ovarian = system: OVCAR-5 ovarian
OVCAR-4 ovarian = system: OVCAR-4 ovarian
IGROV1 ovarian = system: IGROV1 ovarian
OVCAR-3 ovarian = system: OVCAR-3 ovarian
HS 578T breast = system: HS 578T breast
NCI/ADR-RES ovarian = system: NCI/ADR-RES ovarian
SK-OV-3 ovarian = system: SK-OV-3 ovarian

Row | Compound | growth (SR leukemia) | growth (OVCAR-8 ovarian) | growth (OVCAR-5 ovarian) | growth (OVCAR-4 ovarian) | growth (IGROV1 ovarian) | growth (OVCAR-3 ovarian) | growth (HS 578T breast) | growth (NCI/ADR-RES ovarian) | growth (SK-OV-3 ovarian)
1 | N=C(N)c1ccc(-c2ccc(-c3ccc(Cl)cc3Cl)o2)cc1 | 2.97% (active) | -23.5% (active) | 16% | -38.1% (active) | -76.6% (active) | -40.2% (active) | 29.7% | -46.8% (active) | –
2 | CCn1c(Sc2nnc(NC(=O)CCN3CCCC3)s2)nc2c1c(=O)n(C)c(=O)n2C | 111% | 103% | 98.3% | 105% | 115% | 109% | 100% | 109% | –
3 | COc1ccc(/C=C(\C#N)n2nnc3ccccc32)cc1 | 27% | 19.6% | -13.4% (active) | 35.1% | – | -66.4% (active) | -0.28% (active) | 0.0544% (active) | –
4 | O=C1CCC(N2C(=O)c3cccc(NCCCC4CCN(CCNC(=O)c5cc6c(o5)C(=O)c5ccccc5C6=O)CC4)c3C2=O)C(=O)N1 (centres undefined) | 14.5% | 6.28% (active) | -98% (active) | -99.3% (active) | – | -90.9% (active) | -25.8% (active) | 20.4% | –
5 | CC(C)(C)c1ccc(C(=O)Nc2sc3c(c2C(N)=O)CCC(=O)C3)cc1 | 11.1% | 8.88% (active) | 12.3% | -91.1% (active) | -21.6% (active) | -78.8% (active) | -12% (active) | -0.603% (active) | –
6 | C=C1C(=O)O[C@H]2[C@H]1CC/C(COC(=O)/C=C\C(=O)NCc1ccc(Cn3c(=O)sn(-c4ccc(C#N)cc4)c3=O)cc1)=C\CC[C@@]1(C)O[C@@H]21 | -37.6% (active) | -10.9% (active) | – | -81.1% (active) | -98.7% (active) | -90.1% (active) | -24.9% (active) | 0.213% (active) | 37.8%
7 | O=C(NCCN1CCC(O)CC1)c1cc2c(o1)C(=O)c1ccccc1C2=O | 13.4% | -48.8% (active) | -84.7% (active) | -94.1% (active) | -83.8% (active) | -75.1% (active) | -27.4% (active) | -26.3% (active) | –
8 | N#C/C(=C\c1ccc2c(c1)OCO2)n1nnc2ccccc21 | 28% | 17.7% | -17.5% (active) | 34.2% | 4.33% (active) | -69% (active) | -4.27% (active) | 6.26% (active) | –
9 | O=C1Nc2ccc(Cl)cc2/C1=N/N=C/c1c[nH]c2ccccc12 | 75.2% | 76% | 89.8% | 67.8% | 42.7% | 76.5% | 22% | 98.1% | –
10 | Cc1[nH]c(-c2nc3ccccc3[nH]2)c(C)c1C(=O)N1CCOCC1 | 98.6% | 106% | 98% | 99.8% | 99.4% | – | 90.4% | 101% | –
11 | Cc1[nH]c(-c2nc3ccccc3[nH]2)c(C)c1C(=O)NNc1ccc(Cl)cc1 | 88.6% | 90.2% | 101% | 88.2% | 88% | 98.4% | 92.7% | 96.3% | –
12 | N#C/C=C(\c1ccc([N+](=O)[O-])cc1)n1nnc2cc(Cl)c(Cl)cc21 | 13% | 15.7% | 10.1% | 0.234% (active) | -43% (active) | -48% (active) | 27.8% | -4.34% (active) | –
13 | O=C1Nc2ccccc2/C1=N/N=C/c1c[nH]c2ccccc12 | 67% | 70.4% | 81.6% | 59.9% | – | 69.5% | 15% | 91% | –
14 | COc1ccc(C(=O)/C=C/C23c4ccccc4C(c4ccccc42)C2C(=O)NC(=O)C23)cc1 (centres undefined) | 75.5% | 88.3% | 91.4% | 88.5% | 98.8% | 95.9% | 77.6% | 90.1% | –
15 | O=C(CC12CC3CC(CC(C3)C1)C2)NCCOCCOCCOCCNC(=O)c1cc2c(o1)C(=O)c1ccccc1C2=O | 7.13% (active) | 12.4% | -87.9% (active) | -95.9% (active) | -10.8% (active) | -42.9% (active) | -27.2% (active) | -15% (active) | –
16 | COc1cc(-c2ccc(-c3ccc(C(=N)N)nc3)s2)cc(OC)c1OC | 6.31% (active) | 57.2% | 81% | 60.9% | 62.5% | -41.9% (active) | 64.4% | 78.6% | –
17 | O=C(CC12CC3CC(CC(C3)C1)C2)NCCOCCOCCNC(=O)c1cc2c(o1)C(=O)c1ccccc1C2=O | 9.52% (active) | -2.31% (active) | -96.9% (active) | -99.1% (active) | -43.9% (active) | -40.8% (active) | -24.6% (active) | -24.6% (active) | –
18 | N#C/C(=C\c1ccc(Br)cc1)n1nnc2ccccc21 | 11.7% | 17.3% | 7.66% (active) | 6.76% (active) | 1.96% (active) | -31.8% (active) | 19.4% | -6.66% (active) | –
19 | Cc1[nH]c(-c2nc3ccccc3[nH]2)c(C)c1C(=O)N1CCc2sccc2C1 | 97.7% | 91.2% | 83.5% | 83.3% | 98.5% | 95% | 87.7% | 93.2% | –
20 | Cl.[Pt].[c-]1ccccc1-c1ccccn1.c1ccc(P(c2ccccc2)C([PH+](c2ccccc2)c2ccccc2)[PH+](c2ccccc2)c2ccccc2)cc1 | 20.4% | 15.6% | 22.7% | 21.3% | 17.2% | 11.6% | 7.92% (active) | 60.7% | –
21 | CC(C)c1ccc(NC(=O)Cc2ccc(Nc3ncnc4cc(-c5cnn(CCN(C)C)c5)ccc34)cc2)cc1 | -49.1% [30 µM] (active) | -27.5% [30 µM] (active) | – | -83.1% [30 µM] (active) | -69.7% [30 µM] (active) | -89.6% [30 µM] (active) | -60.6% [30 µM] (active) | 52.4% [30 µM] | -30.6% [30 µM] (active)
22 | O=C1Nc2ccccc2/C1=N/N=C/c1ccsc1 | 88.6% | 102% | 115% | 90.4% | 101% | 103% | 94.4% | 110% | –
23 | O[C@H]1CO[C@H]2[C@@H]1OC[C@@H]2Oc1ccc(Nc2ccnc(Nc3ccc(O[C@H]4CO[C@H]5[C@@H]4OC[C@@H]5O)c(Cl)c3)n2)cc1Cl | 12.2% | 7.77% (active) | – | 19.8% | -2.78% (active) | 13.6% | -2.86% (active) | 74.1% | 19.1%
24 | N=C(N)c1ccc(-c2ccc(-c3ccc(Cl)c(Cl)c3)o2)cc1 | -14.5% (active) | 1.38% (active) | 39.9% | -13.1% (active) | -64.6% (active) | -42.2% (active) | 70.9% | 35.1% | –
25 | COc1cc2cc(Oc3ccc(NC(=O)Nc4cc(C(F)(F)F)cc(C(F)(F)F)c4)cc3)c(C)nc2cc1OCCN1CCCCC1 | -29.5% (active) | -48.1% (active) | -65.9% (active) | -90.6% (active) | -78.4% (active) | -91.4% (active) | -44.1% (active) | -66.9% (active) | –
26 | N#C/C(=C\c1ccc(Br)cc1)n1nnc2cc(Cl)c(Cl)cc21 | 10% | 22.2% | 46.2% | 21.6% | 23.3% | 5.17% (active) | 51.3% | 7.03% (active) | –
27 | O=C(NCCOCCOCCNc1cccc2c1C(=O)N(C1CCCNC1=O)C2=O)c1cc2c(o1)C(=O)c1ccccc1C2=O (centres undefined) | 13.3% | 3.33% (active) | -84.5% (active) | -98.1% (active) | -15.4% (active) | – | -22.2% (active) | 48.6% | –
28 | COc1ccc(-c2nnc(-c3ccc4c(c3)nc(-c3ccccc3)n4C3CCCCC3)o2)cc1 | 58.3% | 30.8% | – | 51% | 89.4% | 43% | 103% | 40.1% | 84.2%
